From the antibiotic and cytotoxicity screens of Wong et al. (2023) come the findings set out here.

In all, about 39,000 compounds went through this assay and about 3,300 (8.5%) were called active. Shown is part of a subset that was picked to be rich in actives.

The experiment has as its system HepG2. The experiment can be described thus: cytotoxicity call (relative viability < 0.9). As to conditions: 10 µM.
On to `N#CCCN1CCCC2(CCCC2)C1`, for which the cytotoxicity call was “inactive”. Consider `CCCCOC(=O)C1=CC(=O)CC(C)(C)O1`, for which the cytotoxicity call was “active”. Regarding `NNc1ccn([C@H]2O[C@@H](CO)[C@@H](O)[C@@H]2O)c(=O)n1`, the cytotoxicity call is “inactive”. For `NCC[C@H]1COc2ccccc2O1`, the cytotoxicity call was “inactive”. With `CCn1nnnc1N`, the cytotoxicity call is “inactive”.

On to `COc1ccc(OC(=O)N(C)C[C@@H]2OCc3ccccc3-c3c(n(C)c4ccccc34)C(=O)N([C@@H](C)CO)C[C@H]2C)cc1`, for which the cytotoxicity call is “active”.

Consider `Cl.O=C1CCC2(O)C3Cc4ccc(O)c5c4C2(CCN3CC2CC2)C1O5` (stereo unspecified), for which the cytotoxicity call was “inactive”. As to `O=C(C1CCCC1)N1C[C@@H]2CCNC[C@@H]21`, the cytotoxicity call was “inactive”. `CCNC(=O)[C@H]1O[C@H](n2cnc3c(N)ncnc32)[C@@H](O)[C@@H]1O`: the cytotoxicity call is “inactive”.

On to `CC(C)[C@@]1(NC(=O)[C@H]2C[C@@H]3c4cccc5[nH]cc(c45)C[C@H]3N(C)C2)O[C@@]2(O)[C@H]3CCCN3C(=O)[C@@H](Cc3ccccc3)N2C1=O`, for which the cytotoxicity call is “inactive”. With `Cc1cc(CCN)on1` the entry was “inactive”; with `NC1(c2ccc(F)cc2)CCC1`, “inactive”. For the compound `CCCN1CC(CSC)CC2c3cccc4[nH]cc(c34)CC21.CS(=O)(=O)O` (stereo unspecified), the cytotoxicity call is “inactive”.

`Cl.NCC(O)c1ccc(O)cc1` (stereo unspecified): the cytotoxicity call is “inactive”.

As to `O=C1C2CCN(CC2)C1(CO)CO`, the cytotoxicity call is “inactive”. In the case of `O=C(O)CN1C[C@@H]2C(NC(=O)c3ccno3)[C@H]2C1` (stereo partly specified), the cytotoxicity call was “inactive”. With `CCC1C2CC3C4N(C)c5ccccc5C45CC(C2C5O)N3C1O` (stereo unspecified) the entry was “inactive”; with `CC(=O)O[C@@]12CO[C@@H]1C[C@H](O)[C@@]1(C)C(=O)[C@H](O)C3=C(C)[C@@H](OC(=O)[C@H](O)[C@@H](NC(=O)c4ccccc4)c4ccccc4)C[C@](O)([C@@H](OC(=O)c4ccccc4)[C@H]21)C3(C)C`, “active”; with `O=[N+]([O-])c1ccc(N(CCO)CCO)c2c1no[n+]2[O-]`, “active”. Take `Oc1ccc(N2CCNCC2)cc1`: the cytotoxicity call was “inactive”.

As to `O=C1C[C@H](c2ccccc2)[C@@H]2CNCCN12`, the cytotoxicity call was “inactive”. Consider `COC(=O)[C@@H]1C(=O)NC[C@H]1C(C)C`, for which the cytotoxicity call is “inactive”.

Regarding `CN[C@@H]1[C@@H](O)[C@@H](O[C@@H]2[C@H](O)[C@@H](O[C@H]3O[C@H]([C@@H](C)O)[C@@H](O)[C@H](O)[C@H]3N)[C@H](N)C[C@@H]2N)OC[C@]1(C)O`, the cytotoxicity call is “inactive”.

Take `CC(=O)N[C@H]1C(=O)NC(=S)N(c2ccccc2)C1=O`: the cytotoxicity call is “inactive”. With `Nc1nc(N)nc(NC2CC2)n1` the entry was “inactive”. For the compound `OCC(CO)N1CCC2(CCNCC2)CC1`, the cytotoxicity call is “inactive”. With `C=C1[C@H]2CC[C@H]3[C@]4(C)C[C@H](O[C@H]5O[C@@H](CO)[C@@H](OS(=O)(=O)O)[C@H](OS(=O)(=O)O)[C@H]5OC(=O)CC(C)C)C[C@@H](C(=O)O)[C@H]4CC[C@]3(C2)[C@H]1O` the entry was “inactive”.

As for `CC(C)[C@H]1CNC(=O)C1`, the cytotoxicity call is “inactive”. As for `C=CCc1ccc(OC)cc1`, the cytotoxicity call was “active”.

As for `CN1CCc2cc3c(cc2C1O)OCO3.Cl` (stereo unspecified), the cytotoxicity call was “inactive”. For `NC(=O)c1cn([C@H]2O[C@@H](CO)[C@H](O)[C@@H]2O)c2ncnc(N)c12`, the cytotoxicity call is “active”. Regarding `Nc1ccc(-c2ccccc2)cc1`, the cytotoxicity call is “inactive”. For `COc1cccc2c1C(=O)c1c(O)c3c(c(O)c1C2=O)C[C@@](O)(C(=O)CO)C[C@@H]3O[C@H]1C[C@H](N2CCO[C@H](OC)C2)[C@H](O)[C@H](C)O1`, the cytotoxicity call is “active”. For `CCC(CC)C(=O)N[C@@H]1[C@@H]2CNC[C@@H]21`, the cytotoxicity call was “inactive”.

With `CN1CC2(CNC2)OCCS1(=O)=O`, the cytotoxicity call was “inactive”. For the compound `CNc1ccc(C(=O)C[C@@H](O)CC[C@@H](C)[C@H]2OC(=O)C[C@@H](O)CC(=O)C[C@@H](O)C[C@@H](O)C[C@@H](O)C[C@@H](O)C[C@@]3(O)C[C@@H](O)[C@H](C(=O)OC)[C@@H](C[C@@H](O[C@@H]4O[C@H](C)[C@@H](O)[C@H](N)[C@@H]4O)\C=C/C=C\C=C/C=C\C=C/C=C\C=C/[C@@H]2C)O3)cc1`, the cytotoxicity call is “inactive”. Consider `C[C@H]1O[C@H](n2cnc3c(N)ncnc32)C[C@H]1O`, for which the cytotoxicity call is “inactive”.

For `N[C@@]1(C(=O)O)CC[C@H](C(=O)O)C1.N[C@]1(C(=O)O)CC[C@@H](C(=O)O)C1`, the cytotoxicity call is “inactive”. For `Clc1nc(N2CCNCC2)c2[nH]cnc2n1`, the cytotoxicity call is “inactive”. Turning to `CC[C@@]1(O)C[C@H](O[C@H]2C[C@H](N(C)C)[C@H](O)[C@H](C)O2)c2c(cc3c(c2O)C(=O)c2c(O)ccc(O)c2C3=O)[C@H]1C(=O)OC`, the cytotoxicity call is “active”.

For the compound `NCc1cccnc1`, the cytotoxicity call was “inactive”. For `CC(N)C(O)c1ccccc1.Cl` (stereo unspecified), the cytotoxicity call is “inactive”.

Consider `NC(Cc1ccccc1)Cc1ccccc1`, for which the cytotoxicity call is “inactive”. `CO[C@H]1C[C@H](O[C@H]2CC[C@]3(C=O)[C@H]4CC[C@]5(C)[C@@H](C6=CC(=O)OC6)CC[C@]5(O)[C@@H]4CC[C@]3(O)C2)O[C@H](C)[C@H]1O`: the cytotoxicity call was “active”.

Take `C[C@@H]1CN([C@@H](C)CO)C(=O)CCCn2nncc2CO[C@H]1CN(C)C(=O)Oc1ccc2ccccc2c1`: the cytotoxicity call is “inactive”. Consider `COc1ccc(OC)c(CN)c1`, for which the cytotoxicity call was “inactive”.
